# From PubChem BioAssay (NCI)
# About 79,000 compounds went through this panel and 15% of them were active in at least one assay; those are over-represented in the sample as a whole. Unmarked numbers belong to inactive results. The source made the active and inactive calls. No stated cut-off is given here; in the data, active means growth inhibition above about 70%; inactive means the rest.
# How the values were obtained:
# [1] = NCI Yeast Anticancer Drug Screen. Data for the rad52 strain (AID 147);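 further: 0% = growth of vehicle-treated control cultures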; details: S. cerevisiae rad52 mutant growth inhibition, stronger effect = higher value
# Summary of the method: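 DNA repair-defective yeast; compound exposure; growth scored against vehicle controls.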
# [2] = NCI Yeast Anticancer Drug Screen. Data for the wt1 strain (AID 149);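 further: 0% = growth of vehicle-treated wt1 cultures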; details: S. cerevisiae wt1 strain (SPY 50644) growth inhibition, stronger effect = higher value
# Summary of the method: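 Growth inhibition read against vehicle controls after compound exposure of the wt1 yeast strain.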
# [3] = NCI Yeast Anticancer Drug Screen. Data for the rad50EPP+ strain (AID 151);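 further: 0% = growth of vehicle-treated control cultures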; details: S. cerevisiae rad50 mutant strain, stronger effect = higher value
# Summary of the method: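 rad50EPP+ yeast treated with test compounds. Readout: growth vs vehicle control.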
# [4] = NCI Yeast Anticancer Drug Screen. Data for the mgt1 strain (AID 153); details: S. cerevisiae mgt1 mutant growth inhibition, stronger effect = higher value
# Summary of the method: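 Growth inhibition relative to vehicle controls was scored for the mgt1 yeast strain after compound exposure.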
# [5] = NCI Yeast Anticancer Drug Screen. Data for the rad50 strain (AID 155);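 further: 0% = growth of vehicle-only cultures of the same strain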; details: S. cerevisiae rad50 strain growth inhibition, stronger effect = higher value
# Summary of the method: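 Readout: growth inhibition relative to vehicle-treated cultures. Compound exposure was carried out in a genetically defined yeast strain deficient in DNA damage repair.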
# [6] = NCI Yeast Anticancer Drug Screen. Data for the mec2-1 strain (AID 157); details: S. cerevisiae mec2-1 strain, stronger effect = higher value
# Summary of the method: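 Growth inhibition is read against vehicle-treated controls after compound exposure of the mec2-1 yeast strain, which is defective in DNA damage repair or cell cycle control.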
# [7] = NCI Yeast Anticancer Drug Screen. Data for the rad14 strain (AID 159);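 further: 0% = growth of vehicle-treated control cultures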; details: S. cerevisiae rad14 strain growth inhibition, stronger effect = higher value
# Summary of the method: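 Growth inhibition vs vehicle controls; genetically altered yeast strain (DNA damage repair defect) treated with test compounds.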
# [8] = NCI Yeast Anticancer Drug Screen. Data for the sgs1 mgt1 strain (AID 161);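 further: 0% = growth of cultures given vehicle only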; details: S. cerevisiae sgs1 mgt1 strain, stronger effect = higher value
# Summary of the method: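 Percent growth inhibition was derived by comparing compound-exposed mutant yeast with vehicle-exposed cultures. The strain carries alterations in DNA damage repair.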
# [9] = NCI Yeast Anticancer Drug Screen. Data for the CLN2oe strain (AID 163);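 further: 0% = growth of vehicle-only control cultures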; details: S. cerevisiae CLN2oe strain, stronger effect = higher value
# Summary of the method: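 Compound-treated yeast; growth vs vehicle ctrl = % inhibition. Genetically altered strain (cell-cycle control).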
# [10] = NCI Yeast Anticancer Drug Screen. Data for the cln2 rad14 strain (AID 165);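 further: 0% = growth equal to vehicle treated cultures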; details: S. cerevisiae cln2 rad14 strain, stronger effect = higher value
# Summary of the method: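 Growth inhibition, relative to vehicle-treated controls, is the read-out. The test organism is a yeast strain with defined genetic alterations, cln2 rad14.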
# [11] = NCI Yeast Anticancer Drug Screen. Data for the bub3 strain (AID 167); details: S. cerevisiae bub3 mutant strain, stronger effect = higher value
# Summary of the method: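 Readout: yeast growth inhibition, expressed relative to vehicle-only wells. The test organism is a mutant strain from a panel with lesions in DNA repair or checkpoint genes.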
# [12] = NCI Yeast Anticancer Drug Screen. Data for the wt2 strain (AID 169);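 further: 0% = growth of vehicle-treated yeast cultures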; details: S. cerevisiae wt2 strain growth inhibition, stronger effect = higher value
# Summary of the method: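 Compound exposure of yeast; growth compared with vehicle controls; inhibition reported.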
# [13] = NCI Yeast Anticancer Drug Screen. Data for the mlh1 strain (AID 171);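 further: 0% = growth of vehicle-treated control cultures of the same strain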; details: S. cerevisiae mlh1 strain growth inhibition, stronger effect = higher value
# Summary of the method: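 Compounds are applied to a genetically altered yeast strain, and its growth is compared with that of vehicle-treated cultures to give percent inhibition.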
# [14] = NCI Yeast Anticancer Drug Screen. Data for the sgs1 strain (AID 173);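 further: 0% = growth of vehicle-only control cultures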; details: S. cerevisiae sgs1 mutant, stronger effect = higher value
# Summary of the method: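 Compounds applied to genetically altered yeast; growth compared with vehicle-treated cultures to give % inhibition.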
# [15] = NCI Yeast Anticancer Drug Screen. Data for the mlh1 rad18 strain (AID 175); details: S. cerevisiae mlh1 rad18 strain growth inhibition, stronger effect = higher value
# Summary of the method: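 Cells of a genetically altered yeast strain, deficient in DNA damage repair, were treated with compound. Their growth was then compared with that of vehicle-treated cultures to give inhibition.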
# [16] = NCI Yeast Anticancer Drug Screen. Data for the rad18 strain (AID 177); details: S. cerevisiae rad18 mutant growth inhibition, stronger effect = higher value
# Summary of the method: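 Compounds are applied to a repair-deficient yeast strain, and growth is compared with that of vehicle-treated cultures to give percent inhibition.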
# [17] = at 5.0 µM (retest, dose inferred, filed as 0.5)
# [18] = at 50.0 µM (retest, dose inferred, filed as 5.0)
smiles,measurement,setting,value
C(CCSC1=NCCN1)CSC1=NCCN1 (tested in a mixture with another compound),growth inhibition,[1]; at 1.2 µM,20%
same,growth inhibition,[1]; at 3.7 µM,39%
same,growth inhibition,[1]; at 11.0 µM,79% (active)
same,growth inhibition,[1]; at 33.0 µM,99% (active)
same,growth inhibition,[1]; at 100.0 µM,99% (active)
same,growth inhibition,[2]; at 1.2 µM,-3%
same,growth inhibition,[2]; at 3.7 µM,9%
same,growth inhibition,[2]; at 11.0 µM,41%
same,growth inhibition,[2]; at 33.0 µM,99% (active)
same,growth inhibition,[2]; at 100.0 µM,99% (active)
same,growth inhibition,[3]; at 1.2 µM,30%
same,growth inhibition,[3]; at 3.7 µM,46%
same,growth inhibition,[3]; at 11.0 µM,78% (active)
same,growth inhibition,[3]; at 33.0 µM,73% (active)
same,growth inhibition,[3]; at 100.0 µM,99% (active)
same,growth inhibition,[4]; at 1.2 µM,-2%
same,growth inhibition,[4]; at 3.7 µM,18%
same,growth inhibition,[4]; at 11.0 µM,89% (active)
same,growth inhibition,[4]; at 33.0 µM,99% (active)
same,growth inhibition,[4]; at 100.0 µM,98% (active)
same,growth inhibition,[5]; at 1.2 µM,21%
same,growth inhibition,[5]; at 3.7 µM,44%
same,growth inhibition,[5]; [17],59%
same,growth inhibition,[5]; at 11.0 µM,83% (active)
same,growth inhibition,[5]; at 33.0 µM,99% (active)
same,growth inhibition,[5]; [18],98% (active)
same,growth inhibition,[5]; at 50.0 µM,99.2% (active)
same,growth inhibition,[5]; at 100.0 µM,98% (active)
same,growth inhibition,[6]; at 1.2 µM,5%
same,growth inhibition,[6]; at 3.7 µM,28%
same,growth inhibition,[6]; [17],43%
same,growth inhibition,[6]; at 11.0 µM,94% (active)
same,growth inhibition,[6]; at 33.0 µM,99% (active)
same,growth inhibition,[6]; [18],99% (active)
same,growth inhibition,[6]; at 50.0 µM,99.5% (active)
same,growth inhibition,[6]; at 100.0 µM,99% (active)
same,growth inhibition,[7]; at 1.2 µM,5%
same,growth inhibition,[7]; at 3.7 µM,27%
same,growth inhibition,[7]; at 11.0 µM,99% (active)
same,growth inhibition,[7]; at 33.0 µM,99% (active)
same,growth inhibition,[7]; at 100.0 µM,99% (active)
same,growth inhibition,[8]; [17],73% (active)
same,growth inhibition,[8]; [18],99% (active)
same,growth inhibition,[8]; at 50.0 µM,99.5% (active)
same,growth inhibition,[9]; at 1.2 µM,-5%
same,growth inhibition,[9]; at 3.7 µM,6%
same,growth inhibition,[9]; at 11.0 µM,29%
same,growth inhibition,[9]; at 33.0 µM,97% (active)
same,growth inhibition,[9]; at 100.0 µM,98% (active)
same,growth inhibition,[10]; [17],16%
same,growth inhibition,[10]; [18],98% (active)
same,growth inhibition,[10]; at 50.0 µM,97.6% (active)
same,growth inhibition,[11]; at 1.2 µM,-8%
same,growth inhibition,[11]; at 3.7 µM,12%
same,growth inhibition,[11]; [17],5%
same,growth inhibition,[11]; at 11.0 µM,94% (active)
same,growth inhibition,[11]; at 33.0 µM,99% (active)
same,growth inhibition,[11]; [18],98% (active)
same,growth inhibition,[11]; at 50.0 µM,99% (active)
same,growth inhibition,[11]; at 100.0 µM,98% (active)
same,growth inhibition,[12]; at 1.2 µM,-2%
same,growth inhibition,[12]; at 3.7 µM,10%
same,growth inhibition,[12]; at 11.0 µM,63%
same,growth inhibition,[12]; at 33.0 µM,99% (active)
same,growth inhibition,[12]; at 100.0 µM,99% (active)
same,growth inhibition,[13]; at 1.2 µM,5%
same,growth inhibition,[13]; at 3.7 µM,20%
same,growth inhibition,[13]; at 11.0 µM,83% (active)
same,growth inhibition,[13]; at 33.0 µM,99% (active)
same,growth inhibition,[13]; at 100.0 µM,98% (active)
same,growth inhibition,[14]; at 1.2 µM,11%
same,growth inhibition,[14]; at 3.7 µM,35%
same,growth inhibition,[14]; at 11.0 µM,86% (active)
same,growth inhibition,[14]; at 33.0 µM,99% (active)
same,growth inhibition,[14]; at 100.0 µM,99% (active)
same,growth inhibition,[15]; [17],77% (active)
same,growth inhibition,[15]; [18],98% (active)
same,growth inhibition,[15]; at 50.0 µM,99% (active)
same,growth inhibition,[16]; at 1.2 µM,26%
same,growth inhibition,[16]; at 3.7 µM,52%
same,growth inhibition,[16]; at 11.0 µM,91% (active)
same,growth inhibition,[16]; at 33.0 µM,99% (active)
same,growth inhibition,[16]; at 100.0 µM,99% (active)
CNC(=O)OCc1c(COC(=O)NC)c(-c2ccc(Cl)c(Cl)c2)n2c1CCC2,growth inhibition,[1]; at 1.2 µM,-21%
same,growth inhibition,[1]; at 3.7 µM,-27%
same,growth inhibition,[1]; at 11.0 µM,-14%
same,growth inhibition,[1]; at 33.0 µM,77% (active)
same,growth inhibition,[1]; at 100.0 µM,97% (active)
same,growth inhibition,[2]; at 1.2 µM,-53%
same,growth inhibition,[2]; at 3.7 µM,-56%
same,growth inhibition,[2]; at 11.0 µM,-48%
same,growth inhibition,[2]; at 33.0 µM,71% (active)
same,growth inhibition,[2]; at 100.0 µM,98% (active)
same,growth inhibition,[3]; at 1.2 µM,-19%
same,growth inhibition,[3]; at 3.7 µM,-21%
same,growth inhibition,[3]; at 11.0 µM,-31%
same,growth inhibition,[3]; at 33.0 µM,-28%
same,growth inhibition,[3]; at 100.0 µM,4%
same,growth inhibition,[4]; at 1.2 µM,-66%
same,growth inhibition,[4]; at 3.7 µM,-73%
same,growth inhibition,[4]; at 11.0 µM,-69%
same,growth inhibition,[4]; at 33.0 µM,95% (active)
same,growth inhibition,[4]; at 100.0 µM,98% (active)
same,growth inhibition,[5]; at 1.2 µM,-51%
same,growth inhibition,[5]; at 3.7 µM,-51%
same,growth inhibition,[5]; [17],17%
same,growth inhibition,[5]; at 11.0 µM,-37%
same,growth inhibition,[5]; at 33.0 µM,87% (active)
same,growth inhibition,[5]; [18],98% (active)
same,growth inhibition,[5]; at 50.0 µM,84.9% (active)
same,growth inhibition,[5]; at 100.0 µM,97% (active)
same,growth inhibition,[6]; at 1.2 µM,-74%
same,growth inhibition,[6]; at 3.7 µM,-47%
same,growth inhibition,[6]; [17],-5%
same,growth inhibition,[6]; at 11.0 µM,-32%
same,growth inhibition,[6]; at 33.0 µM,85% (active)
same,growth inhibition,[6]; [18],98% (active)
same,growth inhibition,[6]; at 50.0 µM,87.5% (active)
same,growth inhibition,[6]; at 100.0 µM,98% (active)
same,growth inhibition,[7]; at 1.2 µM,-34%
same,growth inhibition,[7]; at 3.7 µM,-36%
same,growth inhibition,[7]; at 11.0 µM,-31%
same,growth inhibition,[7]; at 33.0 µM,98% (active)
same,growth inhibition,[7]; at 100.0 µM,98% (active)
same,growth inhibition,[8]; [17],32%
same,growth inhibition,[8]; [18],99% (active)
same,growth inhibition,[8]; at 50.0 µM,78.5% (active)
same,growth inhibition,[9]; at 1.2 µM,-4%
same,growth inhibition,[9]; at 3.7 µM,-13%
same,growth inhibition,[9]; at 11.0 µM,-13%
same,growth inhibition,[9]; at 33.0 µM,65%
same,growth inhibition,[9]; at 100.0 µM,98% (active)
same,growth inhibition,[10]; [17],38%
same,growth inhibition,[10]; [18],99% (active)
same,growth inhibition,[10]; at 50.0 µM,86.9% (active)
same,growth inhibition,[11]; at 1.2 µM,-58%
same,growth inhibition,[11]; at 3.7 µM,-61%
same,growth inhibition,[11]; [17],52%
same,growth inhibition,[11]; at 11.0 µM,-35%
same,growth inhibition,[11]; at 33.0 µM,93% (active)
same,growth inhibition,[11]; [18],99% (active)
same,growth inhibition,[11]; at 50.0 µM,55.6%
same,growth inhibition,[11]; at 100.0 µM,97% (active)
same,growth inhibition,[12]; at 1.2 µM,-14%
same,growth inhibition,[12]; at 3.7 µM,-14%
same,growth inhibition,[12]; at 11.0 µM,-14%
same,growth inhibition,[12]; at 33.0 µM,62%
same,growth inhibition,[12]; at 100.0 µM,97% (active)
same,growth inhibition,[13]; at 1.2 µM,-94%
same,growth inhibition,[13]; at 3.7 µM,-90%
same,growth inhibition,[13]; at 11.0 µM,-81%
same,growth inhibition,[13]; at 33.0 µM,98% (active)
same,growth inhibition,[13]; at 100.0 µM,97% (active)
same,growth inhibition,[14]; at 1.2 µM,-11%
same,growth inhibition,[14]; at 3.7 µM,-20%
same,growth inhibition,[14]; at 11.0 µM,-29%
same,growth inhibition,[14]; at 33.0 µM,88% (active)
same,growth inhibition,[14]; at 100.0 µM,97% (active)
same,growth inhibition,[15]; [17],5%
same,growth inhibition,[15]; [18],97% (active)
same,growth inhibition,[15]; at 50.0 µM,91.2% (active)
same,growth inhibition,[16]; at 1.2 µM,-39%
same,growth inhibition,[16]; at 3.7 µM,-46%
same,growth inhibition,[16]; at 11.0 µM,-32%
same,growth inhibition,[16]; at 33.0 µM,94% (active)
same,growth inhibition,[16]; at 100.0 µM,97% (active)
